Tests used:
Assay in all cases: DAPPL (digital affinity profiling via proximity ligation, sequencing); 10 mM Tris-HCl pH 7.5, 50 mM NaCl, 1 mM DTT, 4% glycerol, room temperature, 30 min; GST-TFs on glutathione beads, 16-mer random dsDNA library, 0.1% formaldehyde crosslink after washing; high values mean tight binding
[1] = molecular target: T1, FLI1 (Homo sapiens, UniProt Q01543 1-452); conditions: protein: recombinant; tags: N-terminal GST; dsDNA, one strand shown
T1 sequence: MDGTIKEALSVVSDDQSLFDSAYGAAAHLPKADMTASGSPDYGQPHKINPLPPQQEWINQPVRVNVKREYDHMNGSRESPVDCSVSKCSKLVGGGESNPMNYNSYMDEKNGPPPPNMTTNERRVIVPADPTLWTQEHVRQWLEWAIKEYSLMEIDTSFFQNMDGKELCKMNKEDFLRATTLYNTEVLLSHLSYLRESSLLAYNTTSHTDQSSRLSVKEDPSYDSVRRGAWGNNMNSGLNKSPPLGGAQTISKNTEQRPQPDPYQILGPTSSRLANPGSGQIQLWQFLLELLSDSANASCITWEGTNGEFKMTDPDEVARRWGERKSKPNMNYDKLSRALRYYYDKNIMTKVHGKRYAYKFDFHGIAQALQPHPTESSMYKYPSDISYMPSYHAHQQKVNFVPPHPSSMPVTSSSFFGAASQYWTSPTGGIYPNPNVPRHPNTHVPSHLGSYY
In short: (§1)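 Human transcription factors were made in yeast as GST fusions, captured on glutathione beads and barcoded with DNA. With a tag-only sample included, the pool was incubated with 200 nmole of a random double-stranded 16-mer DNA library in Tris/NaCl/DTT/glycerol buffer at room temperature for 30 min, then crosslinked with 0.1% formaldehyde after washing, ligated by proximity, amplified and sequenced. For binding signal, each hexamer's read frequency for a factor is divided by its frequency for the tag-only sample.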

[2] = molecular target: T2, GABPA (Homo sapiens, UniProt Q06546 1-454); conditions: protein: recombinant; tags: N-terminal GST; dsDNA, one strand shown
T2 sequence: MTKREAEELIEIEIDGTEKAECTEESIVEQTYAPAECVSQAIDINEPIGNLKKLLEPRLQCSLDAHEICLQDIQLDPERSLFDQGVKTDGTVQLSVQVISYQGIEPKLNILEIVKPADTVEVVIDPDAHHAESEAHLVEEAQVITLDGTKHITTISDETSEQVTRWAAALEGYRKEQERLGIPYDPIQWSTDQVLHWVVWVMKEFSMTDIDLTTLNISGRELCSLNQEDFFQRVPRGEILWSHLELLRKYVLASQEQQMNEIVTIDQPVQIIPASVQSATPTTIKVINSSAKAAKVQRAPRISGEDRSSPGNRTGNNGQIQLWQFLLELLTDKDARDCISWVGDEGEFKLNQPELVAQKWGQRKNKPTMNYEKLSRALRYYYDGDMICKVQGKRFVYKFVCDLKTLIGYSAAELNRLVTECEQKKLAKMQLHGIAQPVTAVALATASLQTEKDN
In short: as §1

[3] = molecular target: T3, ERG (Homo sapiens, UniProt P11308 1-479); conditions: protein: recombinant; tags: N-terminal GST; dsDNA, one strand shown
T3 sequence: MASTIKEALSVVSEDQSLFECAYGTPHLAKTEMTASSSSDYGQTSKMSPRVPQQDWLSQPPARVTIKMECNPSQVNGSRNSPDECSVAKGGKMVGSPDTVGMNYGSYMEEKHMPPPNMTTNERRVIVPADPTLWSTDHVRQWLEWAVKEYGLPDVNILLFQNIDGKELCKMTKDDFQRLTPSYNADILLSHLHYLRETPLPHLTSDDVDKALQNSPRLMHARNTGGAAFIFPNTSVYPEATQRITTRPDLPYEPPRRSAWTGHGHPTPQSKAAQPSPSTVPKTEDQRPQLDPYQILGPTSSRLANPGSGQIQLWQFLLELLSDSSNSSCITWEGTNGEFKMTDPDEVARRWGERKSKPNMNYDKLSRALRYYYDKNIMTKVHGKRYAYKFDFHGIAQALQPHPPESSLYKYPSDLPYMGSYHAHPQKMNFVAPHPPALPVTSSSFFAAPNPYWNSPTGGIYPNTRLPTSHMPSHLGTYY
In short: as §1

[4] = molecular target: ELF1 (Homo sapiens, UniProt P32519 1-619); conditions: protein: recombinant; tags: N-terminal GST; dsDNA, one strand shown
In short: as §1

[5] = molecular target: T4, EHF (Homo sapiens, UniProt Q9NZC4 1-300); conditions: protein: recombinant; tags: N-terminal GST; dsDNA, one strand shown
T4 sequence: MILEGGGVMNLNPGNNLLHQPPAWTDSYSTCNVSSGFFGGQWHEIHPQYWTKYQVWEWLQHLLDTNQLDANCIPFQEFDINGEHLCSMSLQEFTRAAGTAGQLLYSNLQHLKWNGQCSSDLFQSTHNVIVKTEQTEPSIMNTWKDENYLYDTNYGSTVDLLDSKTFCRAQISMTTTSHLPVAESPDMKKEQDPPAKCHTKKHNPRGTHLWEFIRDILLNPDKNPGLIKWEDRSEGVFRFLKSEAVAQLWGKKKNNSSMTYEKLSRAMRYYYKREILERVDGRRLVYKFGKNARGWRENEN
In short: as §1

[6] = molecular target: SPI1 (Homo sapiens, UniProt P17947 1-270); conditions: protein: recombinant; tags: N-terminal GST; dsDNA, one strand shown
In short: as §1

[7] = molecular target: T5, ELK3 (Homo sapiens, UniProt P41970 1-407); conditions: protein: recombinant; tags: N-terminal GST; dsDNA, one strand shown
T5 sequence: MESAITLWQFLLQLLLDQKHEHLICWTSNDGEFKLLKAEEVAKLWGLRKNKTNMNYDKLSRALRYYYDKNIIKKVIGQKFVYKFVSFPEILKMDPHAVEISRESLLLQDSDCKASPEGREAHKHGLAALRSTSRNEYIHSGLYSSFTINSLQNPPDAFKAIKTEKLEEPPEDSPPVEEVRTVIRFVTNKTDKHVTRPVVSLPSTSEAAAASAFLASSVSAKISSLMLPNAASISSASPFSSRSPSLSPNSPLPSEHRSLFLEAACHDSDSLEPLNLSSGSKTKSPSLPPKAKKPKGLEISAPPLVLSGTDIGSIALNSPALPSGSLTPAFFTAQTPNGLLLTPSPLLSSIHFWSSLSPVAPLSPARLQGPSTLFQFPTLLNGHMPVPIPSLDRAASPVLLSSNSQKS
In short: as §1

[8] = molecular target: T6, FEV (Homo sapiens, UniProt Q99581 1-238); conditions: protein: recombinant; tags: N-terminal GST; dsDNA, one strand shown
T6 sequence: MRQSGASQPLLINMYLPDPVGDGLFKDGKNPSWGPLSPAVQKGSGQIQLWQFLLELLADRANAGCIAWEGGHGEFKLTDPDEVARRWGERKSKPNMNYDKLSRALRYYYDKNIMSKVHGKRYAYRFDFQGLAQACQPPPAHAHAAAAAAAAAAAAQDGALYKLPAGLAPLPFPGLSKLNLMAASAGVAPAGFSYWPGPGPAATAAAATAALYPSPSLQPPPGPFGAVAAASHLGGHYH
In short: as §1

[9] = molecular target: ETV5 (Homo sapiens, UniProt P41161 1-510); conditions: protein: recombinant; tags: N-terminal GST; dsDNA, one strand shown
In short: as §1

[10] = molecular target: HSF1 (Homo sapiens, UniProt Q00613 1-529); conditions: protein: recombinant; tags: N-terminal GST; chain copies: 3; dsDNA, one strand shown
In short: as §1

[11] = molecular target: T7, ELK4 (Homo sapiens, UniProt P28324-2 1-405); conditions: protein: recombinant; tags: N-terminal GST; dsDNA, one strand shown
T7 sequence: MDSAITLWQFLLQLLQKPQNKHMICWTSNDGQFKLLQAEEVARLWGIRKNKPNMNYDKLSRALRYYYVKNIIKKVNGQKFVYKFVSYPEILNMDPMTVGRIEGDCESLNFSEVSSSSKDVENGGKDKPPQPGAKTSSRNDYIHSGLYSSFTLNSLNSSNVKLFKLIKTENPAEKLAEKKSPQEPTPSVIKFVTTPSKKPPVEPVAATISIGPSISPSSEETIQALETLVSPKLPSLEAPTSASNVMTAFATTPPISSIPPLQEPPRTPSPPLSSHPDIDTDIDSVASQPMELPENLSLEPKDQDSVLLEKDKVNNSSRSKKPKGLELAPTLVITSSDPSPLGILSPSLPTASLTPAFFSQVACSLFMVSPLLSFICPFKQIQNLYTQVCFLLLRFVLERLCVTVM
In short: as §1

[12] = molecular target: T8, ELF3 (Homo sapiens, UniProt P78545 1-371); conditions: protein: recombinant; tags: N-terminal GST; dsDNA, one strand shown
T8 sequence: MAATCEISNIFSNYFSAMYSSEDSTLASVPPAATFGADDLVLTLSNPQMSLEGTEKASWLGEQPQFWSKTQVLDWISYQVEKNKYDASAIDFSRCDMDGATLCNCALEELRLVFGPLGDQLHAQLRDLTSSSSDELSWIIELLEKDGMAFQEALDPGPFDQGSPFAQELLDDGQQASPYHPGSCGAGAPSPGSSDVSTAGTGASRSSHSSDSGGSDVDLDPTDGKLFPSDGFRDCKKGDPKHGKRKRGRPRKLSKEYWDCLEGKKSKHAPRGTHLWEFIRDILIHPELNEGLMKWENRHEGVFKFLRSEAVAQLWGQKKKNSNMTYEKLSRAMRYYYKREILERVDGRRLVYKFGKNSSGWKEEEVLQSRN
In short: as §1

[13] = molecular target: CRX (Homo sapiens, UniProt O43186 1-299); conditions: protein: recombinant; tags: N-terminal GST; dsDNA, one strand shown
In short: as §1

[14] = molecular target: ETV1 (Homo sapiens, UniProt P50549 1-477); conditions: protein: recombinant; tags: N-terminal GST; dsDNA, one strand shown
In short: as §1

[15] = molecular target: T9, ELK1 (Homo sapiens, UniProt P19419 1-428); conditions: protein: recombinant; tags: N-terminal GST; dsDNA, one strand shown
T9 sequence: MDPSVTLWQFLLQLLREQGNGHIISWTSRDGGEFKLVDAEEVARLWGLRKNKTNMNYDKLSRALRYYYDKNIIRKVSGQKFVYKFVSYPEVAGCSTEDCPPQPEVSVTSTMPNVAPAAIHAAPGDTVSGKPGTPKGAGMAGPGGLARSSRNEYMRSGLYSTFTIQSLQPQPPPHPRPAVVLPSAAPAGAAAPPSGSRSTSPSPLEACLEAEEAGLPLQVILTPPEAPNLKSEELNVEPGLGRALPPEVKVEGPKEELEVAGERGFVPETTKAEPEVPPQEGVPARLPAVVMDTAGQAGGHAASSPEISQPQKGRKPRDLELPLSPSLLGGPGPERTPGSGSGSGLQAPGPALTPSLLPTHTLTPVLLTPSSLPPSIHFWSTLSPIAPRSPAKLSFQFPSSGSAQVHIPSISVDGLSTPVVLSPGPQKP
In short: as §1

[16] = molecular target: T10, ETV2 (Homo sapiens, UniProt O00321 1-342); conditions: protein: recombinant; tags: N-terminal GST; dsDNA, one strand shown
T10 sequence: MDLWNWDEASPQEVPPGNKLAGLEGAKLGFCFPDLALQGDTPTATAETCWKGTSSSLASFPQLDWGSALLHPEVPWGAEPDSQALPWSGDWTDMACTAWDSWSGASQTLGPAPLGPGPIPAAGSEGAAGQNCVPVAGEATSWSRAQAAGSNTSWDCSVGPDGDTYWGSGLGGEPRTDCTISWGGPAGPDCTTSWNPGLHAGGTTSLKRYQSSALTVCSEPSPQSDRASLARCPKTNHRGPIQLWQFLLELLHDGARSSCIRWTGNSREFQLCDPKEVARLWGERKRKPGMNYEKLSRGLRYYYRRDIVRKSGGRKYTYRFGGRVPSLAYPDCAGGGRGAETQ
In short: as §1

ETV1, sequence (P50549 whole entry): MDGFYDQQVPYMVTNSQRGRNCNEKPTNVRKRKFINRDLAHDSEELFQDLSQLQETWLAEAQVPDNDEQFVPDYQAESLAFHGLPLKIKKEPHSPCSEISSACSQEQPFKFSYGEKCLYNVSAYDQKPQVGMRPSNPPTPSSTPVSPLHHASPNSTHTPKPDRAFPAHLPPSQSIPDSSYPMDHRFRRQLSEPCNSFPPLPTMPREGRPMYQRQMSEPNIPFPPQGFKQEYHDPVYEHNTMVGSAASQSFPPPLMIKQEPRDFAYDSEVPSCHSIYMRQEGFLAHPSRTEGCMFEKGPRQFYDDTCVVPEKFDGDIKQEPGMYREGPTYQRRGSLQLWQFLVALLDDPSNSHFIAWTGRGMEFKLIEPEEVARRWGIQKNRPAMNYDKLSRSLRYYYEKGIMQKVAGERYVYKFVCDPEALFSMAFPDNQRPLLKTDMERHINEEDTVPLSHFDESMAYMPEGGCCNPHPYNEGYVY
ETV5, sequence (P41161 whole entry): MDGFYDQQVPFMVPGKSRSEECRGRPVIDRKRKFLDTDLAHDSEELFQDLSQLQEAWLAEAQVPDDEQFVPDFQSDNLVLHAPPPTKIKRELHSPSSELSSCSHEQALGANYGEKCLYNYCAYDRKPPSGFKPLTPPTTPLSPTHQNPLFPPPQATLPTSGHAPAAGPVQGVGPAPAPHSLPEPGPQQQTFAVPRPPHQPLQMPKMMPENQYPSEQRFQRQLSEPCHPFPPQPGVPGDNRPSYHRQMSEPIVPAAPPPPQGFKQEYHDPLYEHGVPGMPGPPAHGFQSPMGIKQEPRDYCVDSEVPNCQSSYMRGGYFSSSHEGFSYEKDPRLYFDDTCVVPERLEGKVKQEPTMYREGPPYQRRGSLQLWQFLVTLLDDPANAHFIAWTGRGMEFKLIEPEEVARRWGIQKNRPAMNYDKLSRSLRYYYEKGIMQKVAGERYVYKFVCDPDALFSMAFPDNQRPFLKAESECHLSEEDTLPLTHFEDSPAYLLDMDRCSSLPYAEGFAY
CRX, sequence (O43186 whole entry): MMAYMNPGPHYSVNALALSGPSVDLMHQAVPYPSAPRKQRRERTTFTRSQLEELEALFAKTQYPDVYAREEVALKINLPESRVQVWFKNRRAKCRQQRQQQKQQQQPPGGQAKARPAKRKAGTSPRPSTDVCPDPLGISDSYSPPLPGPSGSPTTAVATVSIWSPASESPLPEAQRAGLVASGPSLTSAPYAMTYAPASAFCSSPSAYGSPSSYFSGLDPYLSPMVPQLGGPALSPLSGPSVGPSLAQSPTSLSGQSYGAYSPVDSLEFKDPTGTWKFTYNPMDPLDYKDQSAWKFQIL
HSF1, sequence (Q00613 whole entry): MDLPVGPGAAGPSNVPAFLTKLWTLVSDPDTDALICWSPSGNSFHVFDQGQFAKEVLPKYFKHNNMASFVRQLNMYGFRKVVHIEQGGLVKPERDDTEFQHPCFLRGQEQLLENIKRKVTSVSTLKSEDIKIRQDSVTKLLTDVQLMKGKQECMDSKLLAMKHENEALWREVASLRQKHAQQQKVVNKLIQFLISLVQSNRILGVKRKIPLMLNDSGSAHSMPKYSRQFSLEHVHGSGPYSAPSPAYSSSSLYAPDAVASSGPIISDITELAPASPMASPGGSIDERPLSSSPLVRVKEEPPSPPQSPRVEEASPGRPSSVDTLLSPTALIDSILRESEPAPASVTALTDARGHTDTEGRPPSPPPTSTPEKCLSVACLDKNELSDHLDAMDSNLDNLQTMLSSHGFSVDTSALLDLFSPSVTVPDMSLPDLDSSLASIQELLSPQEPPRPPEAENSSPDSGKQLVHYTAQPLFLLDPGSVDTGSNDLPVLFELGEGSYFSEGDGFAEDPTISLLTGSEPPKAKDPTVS
ELF1, sequence (P32519 whole entry): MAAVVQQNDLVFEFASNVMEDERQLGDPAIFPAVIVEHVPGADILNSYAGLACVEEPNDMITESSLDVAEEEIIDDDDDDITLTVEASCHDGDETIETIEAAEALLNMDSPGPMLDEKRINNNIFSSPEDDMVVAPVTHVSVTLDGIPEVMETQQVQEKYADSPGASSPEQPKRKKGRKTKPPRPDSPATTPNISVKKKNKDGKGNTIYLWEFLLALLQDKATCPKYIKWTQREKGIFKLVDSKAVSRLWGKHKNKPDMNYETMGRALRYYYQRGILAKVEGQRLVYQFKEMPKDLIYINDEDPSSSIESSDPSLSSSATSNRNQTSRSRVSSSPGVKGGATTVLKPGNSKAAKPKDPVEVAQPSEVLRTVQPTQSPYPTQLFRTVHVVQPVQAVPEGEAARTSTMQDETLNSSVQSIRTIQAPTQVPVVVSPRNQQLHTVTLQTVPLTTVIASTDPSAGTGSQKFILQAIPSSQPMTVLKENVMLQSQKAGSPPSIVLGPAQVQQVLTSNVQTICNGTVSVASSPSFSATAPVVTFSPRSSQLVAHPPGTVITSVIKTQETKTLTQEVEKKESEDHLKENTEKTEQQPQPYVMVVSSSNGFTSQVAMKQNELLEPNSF

## GGCTTA
[1]
  binding signal: 1.05 fold enrichment (6-mer frequency, TF over GST control)
[2]
  binding signal: 1.17 fold enrichment (6-mer frequency, TF over GST control)
[3]
  binding signal: 1.04 fold enrichment (6-mer frequency, TF over GST control)
[4]
  binding signal: 1.08 fold enrichment (6-mer frequency, TF over GST control)
[5]
  binding signal: 1.02 fold enrichment (6-mer frequency, TF over GST control)
[6]
  binding signal: 1.02 fold enrichment (6-mer frequency, TF over GST control)
[7]
  binding signal: 1.01 fold enrichment (6-mer frequency, TF over GST control)
[8]
  binding signal: 1.08 fold enrichment (6-mer frequency, TF over GST control)
[9]
  binding signal: 1.03 fold enrichment (6-mer frequency, TF over GST control)
[10]
  binding signal: 2.04 fold enrichment (6-mer frequency, TF over GST control)
[11]
  binding signal: 1.16 fold enrichment (6-mer frequency, TF over GST control)
[12]
  binding signal: 1.14 fold enrichment (6-mer frequency, TF over GST control)
[13]
  binding signal: 3.34 fold enrichment (6-mer frequency, TF over GST control)
[14]
  binding signal: 1.11 fold enrichment (6-mer frequency, TF over GST control)

## GGCATT
[1]
  binding signal: 1.08 fold enrichment (6-mer frequency, TF over GST control)
[15]
  binding signal: 1.05 fold enrichment (6-mer frequency, TF over GST control)
[2]
  binding signal: 1.04 fold enrichment (6-mer frequency, TF over GST control)
[3]
  binding signal: 1.04 fold enrichment (6-mer frequency, TF over GST control)
[5]
  binding signal: 1.01 fold enrichment (6-mer frequency, TF over GST control)
[6]
  binding signal: 1.05 fold enrichment (6-mer frequency, TF over GST control)
[7]
  binding signal: 1.14 fold enrichment (6-mer frequency, TF over GST control)
[8]
  binding signal: 1.04 fold enrichment (6-mer frequency, TF over GST control)
[9]
  binding signal: 1.05 fold enrichment (6-mer frequency, TF over GST control)
[10]
  binding signal: 1.12 fold enrichment (6-mer frequency, TF over GST control)
[11]
  binding signal: 1.08 fold enrichment (6-mer frequency, TF over GST control)
[16]
  binding signal: 1.02 fold enrichment (6-mer frequency, TF over GST control)
[13]
  binding signal: 1.29 fold enrichment (6-mer frequency, TF over GST control)
[14]
  binding signal: 1.1 fold enrichment (6-mer frequency, TF over GST control)

Source: paper PMC7862700, “An all-to-all approach to the identification of sequence-specific readers for epigenetic DNA modifications on cytosine”
